AmpC inh no detg: qHTS Inhibitors of AmpC Beta-Lactamase (assay without detergent); P00811; AmpC nitrocefin hydrolysis, absorbance 480 nm, 0.0001% Triton; Potency, µM (highest dose often 57.1 µM), actives largely listed as inhibitors; hit rate 0.52% among 330,000; AID 485341, 2010; note: nearly all actives have a fitted effect of over 20% in size
Target sequence (P00811 whole entry, looked up): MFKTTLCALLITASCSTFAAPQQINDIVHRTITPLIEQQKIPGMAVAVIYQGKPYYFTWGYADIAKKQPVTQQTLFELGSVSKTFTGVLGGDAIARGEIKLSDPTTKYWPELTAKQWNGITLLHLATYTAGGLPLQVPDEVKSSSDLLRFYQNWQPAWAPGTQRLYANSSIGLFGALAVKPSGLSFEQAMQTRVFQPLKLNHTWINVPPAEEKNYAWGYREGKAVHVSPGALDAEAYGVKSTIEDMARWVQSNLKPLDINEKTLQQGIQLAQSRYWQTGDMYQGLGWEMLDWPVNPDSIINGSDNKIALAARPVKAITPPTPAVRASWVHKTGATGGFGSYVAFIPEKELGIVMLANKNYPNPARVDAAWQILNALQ
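20 mM phosphate pH 7.0 + 0.01% (detergent screen) or 0.0001% Triton X-100; 5.3 nM AmpC reagent; cpd preinc 15 min RT; nitrocefin (800 uM stock) to start; A480 q20 s × 4 min; Activity was normalised to no-enzyme and no-compound control wells.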
AMA1-RON2 inh: qHTS for Inhibitors of AMA1-RON; Towards Development of Antimalarial Drug Lead: Primary Screen; Potency, µM (series often up to 58.2 µM), usual class: inhibitors; hit rate 0.2% among 360,000; Plasmodium falciparum AMA1 (3D7) - RON2 peptide interaction; AID 720542, 2013; AlphaScreen AMA1-biotinylated RON2 peptide binding; note: nearly all actives have a fitted effect of over 45% in size
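AMA1 (3D7) with his tag at 25 nM final met compounds first, then biotinylated RON2 peptide at 25 nM; detection used donor plus acceptor beads, 10 µg/mL apiece, read by AlphaScreen after 30 min at room temperature.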
SARS PLpro yeast: qHTS of Yeast-based Assay for SARS-CoV PLP; S. cerevisiae expressing SARS-CoV PLpro, growth rescue; Potency, µM (series often up to 32.9 µM), hits mostly activators; hit rate 0.19% among 330,000; AID 485353, 2010; calls by dose curve; note: nearly all actives have a fitted effect of over 55% in size
AmpC detergent: qHTS Inhibitors of AmpC Beta-Lactamase (assay with detergent). P00811. AmpC hydrolysis of nitrocefin, absorbance 480 nm, 0.01% Triton. Potency, µM (highest dose often 114 µM), hits mostly inhibitors. hit rate 0.041% among 370,000. AID 485294, 2010; note: nearly all actives have a fitted effect of over 25% in size
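20 mM phosphate pH 7.0 + 0.01% (detergent screen) or 0.0001% Triton X-100; 5.3 nM AmpC reagent; cpd preinc 15 min RT; nitrocefin (800 uM stock) to start; A480 q20 s × 4 min; Activity was normalised to no-enzyme and no-compound control wells.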
CHX counter-1: Cycloheximide Counterscreen for Small Molecule Inhibitors of Shiga Toxin; max response, %; hit rate 12% among 300,000; cell reporter, cycloheximide protein synthesis inhibition counterscreen; in the data active = max response mostly above about 13%, no sharp cut-off; inactive = mostly below about 14%; note: read at 38.3 µM for the half of the compounds with a filed dose
Shiga inhibitor: A qHTS for Small Molecule Inhibitors of Shiga Toxin; Vero cells, Shiga toxin protein synthesis inhibition reporter; hit rate 9.2% among 290,000; inhibition, % at 38.7 µM; AID 2315, 2010; in the data active = inhibition mostly above about 28%, no sharp cut-off; inactive = mostly below about 43%
CHX counter-2: Cycloheximide Counterscreen for Small Molecule Inhibitors of Shiga Toxin (Confirmatory) | hit rate 3% among 510 | shares compounds with Shiga inhibitor | Cycloheximide counterscreen, protein synthesis reporter, Shiga toxin assay | Potency, µM (highest dose often 38.3 µM), usual class: activators | AID 2318, 2010; calls by dose curve
Each line names hits and unclear results; the compound was inactive in the other large screens (follow-up assays come after a bar, where shown). The full list was thinned out, with hits kept by preference. Unless noted, calls come from the whole dose curve; as a rule, active = well fitted curve in the direction sought with a large enough effect; inconclusive = small, poorly fitted or top-dose-only effect, or another doubt; inactive = no such curve, though single readings can be large; an effect the other way counts as inactive or inconclusive.

Cc1ccc2[nH]c(=O)c(CN(CC3CCCO3)S(=O)(=O)c3cccc4nsnc34)cc2c1 (stereo not given)	none
CCOC(=O)N1CCC(N2CCN(c3ccccc3)CC2)CC1	none
COc1ccc(C/C(O)=C(\C#N)c2nc3ccccc3s2)cc1	Shiga inhibitor 34 | CHX counter-2 inactive
Cc1ccc([N+](=O)[O-])cc1NC(=O)CSc1nncn1-c1ccccn1	Shiga inhibitor 98 | CHX counter-2 inactive
CCN(CC)CC(=O)Nc1ccc(-c2nc3cc(NC(=O)CN(CC)CC)ccc3o2)cc1	AmpC detergent inconclusive, Shiga inhibitor 81 | CHX counter-2 inactive
Cc1nnc(NC(=O)CSc2ccc(-c3ccc(Cl)cc3)nn2)s1	Shiga inhibitor 30 | CHX counter-2 inactive
CC(=O)N[C@@H](Cc1c[nH]c2ccccc12)C(=O)OCC(=O)Nc1ccc(Cl)c(S(=O)(=O)N(C)C)c1	Shiga inhibitor 43 | CHX counter-2 inactive
Cc1ccc(OCC(=O)N(Cc2ccc(C)o2)C2CCS(=O)(=O)C2)cc1 (stereo not given)	none
Cc1cc(Cl)ccc1NC(=O)CN1CCC(C(O)(c2ccccc2)c2ccccc2)CC1	AmpC detergent inconclusive, Shiga inhibitor 122 | CHX counter-2 inactive
Cc1ccc(S(=O)(=O)N2CCN(c3ccc(C(=O)N4CCOCC4)cc3[N+](=O)[O-])CC2)cc1	none
O=C(Nc1cccnc1Cl)c1cc(-c2ccc(Br)cc2)on1	none
Cc1ccc2[nH]c(=O)c(CN(CCCN3CCOCC3)C(=O)Nc3ccc(Cl)cc3)cc2c1	Shiga inhibitor 48 | CHX counter-2 inactive
C#CCn1c(=NC(=O)c2ccccc2[N+](=O)[O-])sc2cc(S(C)(=O)=O)ccc21	AmpC detergent inconclusive
COc1ccccc1C(=O)Nc1nnc(SCC(=O)Nc2ccc3c(c2)oc2ccccc23)s1	AmpC inh no detg inconclusive, Shiga inhibitor 45 | CHX counter-2 11µM
COc1ccc(CNCCC(c2ccc(OC(C)C)cc2)c2ccccc2OC)cc1 (stereo not given)	none
COc1ccc(NC(=O)CN(C)S(=O)(=O)c2ccc(Br)s2)cc1OC	Shiga inhibitor 34 | CHX counter-2 inactive
CC1CN=C(Nc2ccccc2)S1 (stereo not given)	none
O=C(O)c1ccccc1C(=O)c1ccc(Oc2ccccc2)cc1	none
COc1cccc(Oc2ccc(N)cn2)c1	Shiga inhibitor 29 | CHX counter-2 inactive
O=C1N[C@@H](Cc2c[nH]c3ccccc23)COC(=O)[C@H](Cc2ccc(F)cc2)C/C=C\C[C@H]1CC(=O)N(CCO)Cc1ccccc1	none (no result: AmpC detergent, CHX counter-1, Shiga inhibitor)
CCc1ccc(N2C(=O)CC(NNc3nc4ccccc4s3)C2=O)cc1 (stereo not given)	none
O=C(Cc1c(F)cccc1Cl)c1ccc(O)cc1O	Shiga inhibitor 101 | CHX counter-2 inactive
CCc1nn2c(N3CCOCC3)cc(C)nc2c1-c1ccc(F)cc1	none
COc1cccc(COC(=O)Nc2ccccc2)c1OC	none (no result: AmpC inh no detg, SARS PLpro yeast, AmpC detergent, CHX counter-1, Shiga inhibitor)
Cc1cccc(OCCCC(=O)Nc2nccs2)c1C	Shiga inhibitor 29 | CHX counter-2 inactive
CCOc1ccc2nc(SCC(=O)N(C)C3CCS(=O)(=O)C3)[nH]c2c1 (stereo not given)	none
Cc1cc(C(=O)CS(=O)(=O)c2ccc(F)cc2)cc(C)c1O	Shiga inhibitor 34 | CHX counter-2 inconclusive
O=C1ON=C(c2ccccc2)/C1=C/c1ccc(OS(=O)(=O)c2ccccc2)cc1	Shiga inhibitor 29 | CHX counter-2 inactive
CCN(CC(=O)N1CCCCC1)S(=O)(=O)c1ccccc1	none
Cc1cccc(Nc2cc(C)nc3ccccc23)c1	none
COc1cccc(/C=C/C(=O)c2cccc([N+](=O)[O-])c2)c1	AMA1-RON2 inh inconclusive, Shiga inhibitor 51 | CHX counter-2 inactive
CN(C)S(=O)(=O)N(CC(=O)Nc1ccc(F)c(F)c1)c1ccccc1	none
O=c1c2ccccc2nc(/C=C/c2ccc(F)cc2)n1-c1ccccn1	none
O=C(CN1C(=O)c2ccccc2C1=O)NCc1ccccn1	AmpC detergent inconclusive
CCOc1c(C(N)=O)cc([N+](=O)[O-])cc1[N+](=O)[O-]	AmpC detergent inconclusive
Cc1occc1C(=O)Nc1ccccc1NC(=O)c1ccoc1C	none (no result: AmpC inh no detg, SARS PLpro yeast, AmpC detergent, CHX counter-1, Shiga inhibitor)
c1cc2c(cc1Cn1cnnn1)OCO2	AmpC detergent inconclusive, Shiga inhibitor 158 | CHX counter-2 inactive
C=CCn1c(SCC(=O)NC2CCCCC2)nnc1C(C)NC(=O)c1cccs1 (stereo not given)	none (no result: AmpC inh no detg, SARS PLpro yeast)
Cc1c(NC(=O)C(C)OC(=O)CNC(=O)c2ccccc2)c(=O)n(-c2ccccc2)n1C (stereo not given)	none
CCC(C)C1C(C#N)=C(N)OC2=C1C(=O)CC(C)(C)C2 (stereo not given)	AmpC detergent inconclusive, Shiga inhibitor 14 | CHX counter-2 inactive
Cc1ccc2c(c1)sc(=NC(=O)c1cccs1)n2C	none
CCOC(=O)c1c(C2COc3ccccc3O2)csc1NC(=O)c1ccco1 (stereo not given)	Shiga inhibitor 26 | CHX counter-2 inactive
O=C(O)Cn1nnc(-c2ccc(OCc3ccccc3Cl)cc2)n1	Shiga inhibitor 40 | CHX counter-2 inactive
CC(C)C(=O)SCCCCCCC(=O)Nc1nc(-c2ccccc2)cs1	Shiga inhibitor 16 (no result: AmpC inh no detg, AMA1-RON2 inh, SARS PLpro yeast, AmpC detergent) | CHX counter-2 inactive
CCc1ccc(NC(=O)c2cnc(N3CCN(c4ccccn4)CC3)c3ccccc23)cc1	AMA1-RON2 inh inconclusive, Shiga inhibitor 50 | CHX counter-2 inactive
CC1CN(S(=O)(=O)c2cccc(-c3cn4cccnc4n3)c2)CC(C)O1 (stereo not given)	none (no result: AMA1-RON2 inh)
CCC(C)c1cc([N+](=O)[O-])cc([N+](=O)[O-])c1OC(C)=O (stereo not given)	Shiga inhibitor 25 (no result: AmpC inh no detg, AMA1-RON2 inh, SARS PLpro yeast, AmpC detergent) | CHX counter-2 inactive
CCOc1ncccc1C(=O)Nc1c(C)n(C)n(-c2ccccc2)c1=O	Shiga inhibitor 32 | CHX counter-2 inactive
N#C/C(=C(/O)COc1ccc(Cl)cc1)c1nc2ccccc2s1	none
COc1cccc(OC)c1OCCCOc1ccc(C)cc1Br	Shiga inhibitor 22 | CHX counter-2 inactive
Cc1oncc1-c1csc(-c2ccccc2Cl)n1	Shiga inhibitor 121 | CHX counter-2 inconclusive
O=C(NC1CCN(C(=O)Nc2cccc(Cl)c2)CC1)c1ccco1	none
CC(=O)CCC1CC(c2ccc(Cl)cc2)=NO1 (stereo not given)	none (no result: CHX counter-1, Shiga inhibitor)
Cc1ccc(Oc2ncc(-c3ccc(Cl)cc3)cn2)cc1	none
COc1cccc(/C=C/C(=O)c2cccc([N+](=O)[O-])c2)c1OC	AMA1-RON2 inh inconclusive, Shiga inhibitor 60 | CHX counter-2 inactive
